The panel holds about 83,000 compounds, 20% with a hit somewhere; the sample as a whole holds those more often.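 Cell lines were cultured in 96-well plates, exposed to a single compound concentration, and assessed for percent growth 48 hours later.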 Values without a mark were called inactive. The source made the active and inactive calls. How the source made its calls: active means growth percent below 10; inactive means the rest.
Experiments:
Test in all cases: NCI-60 one-dose screen, 48 h (100 = growth as untreated, 0 = no growth, -100 = all killed)
Conditions in all cases: 10 µM unless noted
NCI-H23 lung = tested on: NCI-H23 lung
NCI-H226 lung = tested on: NCI-H226 lung
NCI-H322M lung = tested on: NCI-H322M lung
HOP-62 NSCLC = tested on: HOP-62 NSCLC
NCI-H460 lung = tested on: NCI-H460 lung
HOP-92 NSCLC = tested on: HOP-92 NSCLC
NCI-H522 lung = tested on: NCI-H522 lung
A549/ATCC NSCLC = tested on: A549/ATCC NSCLC
786-0 renal = tested on: 786-0 renal
COLO 205 colon = tested on: COLO 205 colon
DU-145 prostate = tested on: DU-145 prostate
K-562 leukemia = tested on: K-562 leukemia
MALME-3M melanoma = tested on: MALME-3M melanoma
MDA-MB-231 breast = tested on: MDA-MB-231 breast
RXF 393 renal = tested on: RXF 393 renal
SF-268 CNS = tested on: SF-268 CNS
SF-295 CNS = tested on: SF-295 CNS
SF-539 CNS = tested on: SF-539 CNS
UACC-257 melanoma = tested on: UACC-257 melanoma
M14 melanoma = tested on: M14 melanoma

| SMILES | growth (NCI-H23 lung) | growth (NCI-H226 lung) | growth (NCI-H322M lung) | growth (HOP-62 NSCLC) | growth (NCI-H460 lung) | growth (HOP-92 NSCLC) | growth (NCI-H522 lung) | growth (A549/ATCC NSCLC) | growth (786-0 renal) | growth (COLO 205 colon) | growth (DU-145 prostate) | growth (K-562 leukemia) | growth (MALME-3M melanoma) | growth (MDA-MB-231 breast) | growth (RXF 393 renal) | growth (SF-268 CNS) | growth (SF-295 CNS) | growth (SF-539 CNS) | growth (UACC-257 melanoma) | growth (M14 melanoma) |
| --- | --- | --- | --- | --- | --- | --- | --- | --- | --- | --- | --- | --- | --- | --- | --- | --- | --- | --- | --- | --- |
| OCCCCCNC1CCCCC1 | 97.3% | 98.9% | 99% | 111% | 109% | 96.1% | 67.8% | 107% | 99.5% | 112% | 115% | 94% | 97.3% | 114% | 104% | 113% | 110% | 98% | 99.5% | 101% |
| N/C(=N\N=C\c1ccc(-c2ccccc2)cc1)N[N+](=O)[O-] | 41% | 73.6% | 52.7% | 38.2% | 16.4% | 51.6% | 18.2% | 38.4% | 40.6% | 24.9% | 33.4% | 14.9% | 43.7% | 66.5% | -4.68% (active) | 49.1% | 7.55% (active) | 9.43% (active) | 65.3% | 25.8% |
| CC12CCC=CC1CCC1C2CCC2(C)C(c3ccc(=O)oc3)CCC12O (configuration not stated) | -64% (active) | -92.3% (active) | -22.5% (active) | -71.9% (active) | -69.3% (active) | -10.7% (active) | -27.9% (active) | -52.1% (active) | -51.1% (active) | -50.9% (active) | -97.4% (active) | 0.925% (active) | -48.4% (active) | -5.15% (active) | -47.2% (active) | -62.8% (active) | -60% (active) | -90.3% (active) | -70.3% (active) | -30.3% (active) |
| CC(C)=CCc1c(O)c(C(=O)CC(C)C)c(O)c2c(-c3ccccc3)cc(=O)oc12 | 26.8% | 47.4% | 63.2% | 84.2% | 27.9% | -13.2% (active) | 31.5% | 54.6% | 66.2% | 83.1% | 61.9% | 28% | 56.9% | 5.93% (active) | 74.1% | 52.1% | 43.4% | 68.9% | 58.1% | 61% |
| O=C(CCCCCCC(=O)Nc1ccc(N(CCCl)CCCl)cc1)NO | 29.2% | 59.4% | 69.4% | 23.8% | 14.5% | 17.4% | 23.8% | 27.4% | 22.9% | 29.5% | 29% | 32.6% | 19.2% | 85.8% | -4.05% (active) | 11.6% | 32.7% | 31.1% | 18.6% | 42.5% |
| CCOP(=O)(Nc1ccc2c(c1)/C(=N/NC(N)=S)c1ccccc1-2)OCC | 99% | 97.6% | 132% | 117% | 104% | 96.1% | 95.4% | 99.5% | 104% | 96.3% | 102% | 103% | 139% | 59.7% | 90.1% | 98% | 116% | 84.7% | 113% | 108% |
| O=C(CCl)c1ccc([N+](=O)[O-])o1 | 5.38% (active) | 42.9% | 98.4% | 86.4% | 76.3% | -56% (active) | -56.7% (active) | 106% | -28.7% (active) | -86% (active) | -30.8% (active) | -36.7% (active) | -54.6% (active) | 64.6% | -48.2% (active) | 1.57% (active) | 92.2% | 2.78% (active) | -49.3% (active) | -11.5% (active) |
| Nc1ccc(-c2nc3cc(F)ccc3[se]2)cc1F | 33.9% | -13.2% (active) | 72.6% | 51.4% | 11.7% | 66% | 64.2% | 39.9% | 101% | 56.2% | 96.8% | 93% | 102% | 42.3% | 82.6% | 80.8% | 87.6% | 86.9% | 98.1% | 91.8% |
| Fc1ccc2c(c1)c(-c1nc(-c3c[nH]c4ncccc34)cs1)cn2CCN1CCOCC1 | 60% | 49.2% | 77.2% | 39.3% | 59.8% | 18.8% | 44.5% | 52.1% | 71.6% | 38.4% | 77% | 18.6% | 74.2% | 42.6% | 61.6% | 56.6% | 62% | 55.1% | 97.2% | 41.6% |
| CC[C@H](C)[C@H](NC(=O)NC(C)(C)C)C(=O)N(C)[C@H](C[C@@H](OC(C)=O)c1nc(C(=O)N[C@@H](Cc2ccccc2)C[C@H](C)C(=O)OC)cs1)C(C)C | 24.1% | 16.3% | 44.4% | 12.4% | 1.65% (active) | 17.3% | 14.4% | 19.1% | -7.51% (active) | -53.8% (active) | 1.97% (active) | 7.43% (active) | 48.8% | 13% | 32.6% | 21.8% | 12.2% | 2.57% (active) | 43.8% | 2.12% (active) |
| CCOC(=O)[C@@H](C)C[C@H](Cc1ccccc1)NC(=O)c1csc([C@@H](C[C@H](C(C)C)N(C)C(=O)CNC(=O)[C@H]2CCCCN2C)OC(C)=O)n1 | 31.7% | 69.9% | 44.7% | 23.5% | 5.98% (active) | 47.5% | -12.8% (active) | 16.4% | 19.8% | -11.6% (active) | 9.26% (active) | 6.73% (active) | 76.1% | 14.5% | -13.8% (active) | 46.6% | 5.3% (active) | -8.42% (active) | 58.7% | -20.9% (active) |
| CCN(CC)c1ccc2c(c1)OC(N)=C(C#N)C2c1cc(OC)c2c(c1)OCO2 (configuration not stated) | 17.8% | 29% | 47.1% | 42% | 3.22% (active) | 38.2% | -41.7% (active) | 19.8% | 15.5% | -42.8% (active) | -3.69% (active) | 17.5% | 61.1% | 4.28% (active) | 30.9% | 21.3% | 17% | 3.37% (active) | 77.7% | 7.87% (active) |
| CCOP1(=O)CC(C)=C(Cl)C(P(=O)(OCC)OCC)C1 (configuration not stated) | 91.5% | 103% | 124% | 93.9% | 112% | 89.1% | 71.3% | 90.4% | 115% | 94.1% | 109% | 110% | 118% | 87.6% | 74.5% | 107% | 103% | 113% | 76.9% | 74.3% |
| ClCCN(CCCl)c1nc(Cl)c(C2CC(c3ccccc3)=NN2c2cc(Cl)cc(Cl)c2)s1 (configuration not stated) | 99.7% | 99.6% | 97.8% | 111% | 99.3% | 113% | 97.6% | 94.7% | 100% | 121% | 107% | 99.1% | 103% | 98.7% | – | 96.7% | 107% | 101% | 95.9% | 108% |
| COc1cc(C=C2c3ccccc3C(=O)c3ccccc32)ccc1OCCCCOc1cc2c(cc1OC)C(=O)N1CCCC1C=N2 (configuration not stated) | -52.7% (active) | -66.4% (active) | 13.3% | -62.5% (active) | -77% (active) | -59.4% (active) | -53.1% (active) | -37.8% (active) | -100% (active) | -93.9% (active) | -92.7% (active) | -15.4% (active) | -28.8% (active) | -23.7% (active) | – | -59.9% (active) | -42.2% (active) | -70.9% (active) | -73.3% (active) | -66.7% (active) |
| CCOC(=O)c1c(C)n(Cc2ccccc2)c2cc(CN(C)C)c(O)cc12 | 57.2% | 91.3% | 41.8% | 47.9% | 53.4% | 8.81% (active) | 77.9% | 79.5% | 57.8% | 58% | 79.9% | 29.3% | 103% | – | 66.9% | 82.9% | 43.6% | 57.8% | 81.8% | 81.3% |

— PubChem BioAssay (NCI)
